Source: PubChem BioAssay (NCI)
This is part of a sample that, as a whole, favours compounds with a hit. Of some 83,000 tested, about 20% had one in any assay.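 Treatment: one concentration, 48 hours, 96-well format. Scoring: percent growth, with anything below 10 considered active.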 Values without a mark were called inactive. Activity calls are given as the source filed them.

Assays:
Assay in all cases: NCI-60 one-dose screen, 48 h (100 = growth as untreated, 0 = no growth, -100 = all killed)
Details in all cases: 10 µM unless noted
HCT-15 colon = test system: HCT-15 colon
HT29 colon = test system: HT29 colon
SNB-75 CNS = test system: SNB-75 CNS
SNB-19 CNS = test system: SNB-19 CNS
U251 CNS = test system: U251 CNS
PC-3 prostate = test system: PC-3 prostate
SK-MEL-5 melanoma = test system: SK-MEL-5 melanoma
UACC-62 melanoma = test system: UACC-62 melanoma
LOX IMVI melanoma = test system: LOX IMVI melanoma
SK-MEL-28 melanoma = test system: SK-MEL-28 melanoma
SK-MEL-2 melanoma = test system: SK-MEL-2 melanoma
EKVX NSCLC = test system: EKVX NSCLC
SN12C renal = test system: SN12C renal
UO-31 renal = test system: UO-31 renal
TK-10 renal = test system: TK-10 renal
ACHN renal = test system: ACHN renal
CAKI-1 renal = test system: CAKI-1 renal
A498 renal = test system: A498 renal
CCRF-CEM leukemia = test system: CCRF-CEM leukemia
MOLT-4 leukemia = test system: MOLT-4 leukemia

| SMILES | growth (HCT-15 colon) | growth (HT29 colon) | growth (SNB-75 CNS) | growth (SNB-19 CNS) [%] | growth (U251 CNS) | growth (PC-3 prostate) | growth (SK-MEL-5 melanoma) | growth (UACC-62 melanoma) | growth (LOX IMVI melanoma) | growth (SK-MEL-28 melanoma) | growth (SK-MEL-2 melanoma) | growth (EKVX NSCLC) | growth (SN12C renal) | growth (UO-31 renal) | growth (TK-10 renal) | growth (ACHN renal) | growth (CAKI-1 renal) | growth (A498 renal) | growth (CCRF-CEM leukemia) | growth (MOLT-4 leukemia) |
| --- | --- | --- | --- | --- | --- | --- | --- | --- | --- | --- | --- | --- | --- | --- | --- | --- | --- | --- | --- | --- |
| COc1cnc2c(c1)C(=O)c1c-2n(CCCN2CCCC2)c(=O)c2cc(Cl)ccc12 | 39.4% | -72.8% (active) | 19.2% | 28.7 | 20.1% | 20.4% | 14.7% | 21.1% | 12.5% | 85.1% | 65.2% | 46.6% | 27.5% | 15.9% | 39.4% | 7.7% (active) | 42.4% | -9.2% (active) | -38.1% (active) | -24.4% (active) |
| CCN1C(=O)/C(=C/N2N=C(c3ccc(Cl)cc3)CC2c2ccc(OC)cc2)SC1=S (stereo not given) | 87.8% | 79.8% | 82.8% | 92.9 | 81.9% | 78.6% | 99.4% | 70.8% | 84.5% | 103% | 84.4% | 93.6% | 86.2% | 71.1% | 102% | 94.1% | 91.6% | 64.4% | 100% | 73.4% |
| CN(C)c1nc(-c2cccs2)n2nc(-c3ccc(Cl)cc3)cc2n1 | 92% | 33.2% | -50.4% (active) | 21.1 | 7.58% (active) | 47.1% | 64.2% | 70.7% | 26.5% | 79.2% | 67% | 49.6% | 44.9% | -63.9% (active) | -23.1% (active) | -21.1% (active) | 18.8% | -11.4% (active) | 73.8% | 82.1% |
| C(=Nc1ccc(-c2ccc(N=Cc3ccccc3)cc2)cc1)c1ccccc1 | 106% | 93.9% | 83.4% | 107 | 98.3% | 80.3% | 105% | 93.7% | 105% | 99.9% | 109% | 105% | 93.3% | 66.6% | 110% | 101% | 94.3% | 97.9% | 88.3% | 83% |
| NC(CCC(=O)NC(CS)C(=O)NCC(=O)O)C(=O)O (stereo not given) | 101% | 106% | 95.6% | 99 | 106% | 81.5% | 102% | 96.7% | 104% | 116% | 100% | 99.8% | 108% | 85.9% | 154% | 104% | 100% | 127% | 121% | 102% |
| COc1cc(C2C(C#N)=C(N)Oc3cc4c(cc32)OCO4)cc2c1OCO2 (stereo not given) | 21.5% | 9.21% (active) | -9.64% (active) | 45.7 | 28.4% | 27.9% | 19.8% | 30.7% | 38.3% | 41.7% | 56.6% | 55.7% | 35.2% | 46.3% | 72.1% | 35% | 60.8% | 8.65% (active) | 18.2% | 20.3% |
| CC(=O)Nc1ccc(/C=N/N2CCCCCC2)cc1 | 102% | 102% | 86.2% | 91.8 | 90.4% | 109% | 106% | 95.9% | 101% | 103% | 118% | 98.8% | 83.3% | 93.9% | 114% | 79.1% | 92.7% | 108% | 106% | 102% |
| COc1ccc2c(c1)C1=NN(C(=O)CO)[C@H](c3ccc(OC(F)(F)F)cc3)[C@@H]1CC2 | 84.7% | 92.3% | 90.3% | 93.4 | 87.3% | 72.9% | 83.4% | 76.3% | 88.7% | 121% | 89.5% | 94.3% | 99.6% | 53.5% | 162% | 87.9% | 116% | 94.4% | 129% | 86.9% |
| CC(C)[C@@]12C[C@@H](OC(=O)[C@H]3CO3)[C@@](C)(O1)[C@@H]1CC[C@@H](C)[C@H]1[C@@H]2OC(=O)/C=C/c1ccccc1 | 55.5% | 84.3% | 71.4% | 86.6 | 67.8% | 60.7% | 93.4% | 70.1% | 70.9% | 106% | 82.4% | 71.9% | 52.5% | -8.95% (active) | 103% | 23.5% | 46.6% | -61.1% (active) | 81.9% | 72.8% |
| Cn1c(-c2ccccc2)cc(=O)n1-c1ccccc1 | 104% | 106% | 92.9% | 108 | 109% | 100% | 104% | 103% | 101% | 113% | 121% | 93.7% | 107% | 101% | 116% | 109% | 95.6% | 89.1% | 91.1% | 99.6% |
| COc1ccc(Cl)cc1Nc1nc(C(F)(F)F)ccc1C(=O)NN | 15.8% | 31.4% | 15% | 41.7 | 18.4% | 17.2% | 77.5% | 9.62% (active) | 5.37% (active) | 13.4% | 11.7% | 27.9% | 35.7% | 33.6% | 26.1% | 6.99% (active) | 20.5% | 75.3% | -76.5% (active) | 24.5% |
| Cc1ccsc1C(=O)CC(=O)C(F)(F)C(F)(F)C(F)(F)F | 111% | 111% | 92.3% | 111 | 103% | 91.2% | 109% | 96.7% | 97.8% | 103% | 115% | 93% | 96.7% | 86.5% | 126% | 102% | 92% | 116% | 95.7% | 110% |
| COc1cccc(-c2cc(-c3cccs3)c(C#N)c(=O)[nH]2)c1 | 97.8% | 116% | 98.4% | 99.9 | 100% | 103% | 107% | 96.3% | 99.5% | 115% | 107% | 106% | 103% | 89.4% | 122% | 102% | 96.8% | 100% | 100% | 107% |
| CCCCCCCCCCCCCCCC1=NC(C)(C)CN1C(C)C | -63.5% (active) | -50% (active) | -13.4% (active) | 42.6 | -67% (active) | -41.4% (active) | -86.1% (active) | -75.5% (active) | -79.4% (active) | -80% (active) | -67.9% (active) | 5.51% (active) | -36.3% (active) | -57.5% (active) | -74.2% (active) | -58.3% (active) | -45.4% (active) | 63.4% | -56.3% (active) | -59.8% (active) |
| CCOC(=O)N1C2CCC(C2)N1C(=O)OCC | 106% | 107% | 71.6% | 100 | 99.1% | 105% | 104% | 98.2% | 99.7% | 97.4% | 99% | 113% | 105% | 95.6% | 94.7% | 106% | 106% | 115% | 100% | 93% |
